# Test results reported in PubChem BioAssay (NCI).
# Several values for one entry are separate records, joined by “and”; a condition that tells them apart may be missing. Identical values can stand only once. Compounds without any hit were thinned out: in the full panel of roughly 83,000, 20% have a hit.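 How to read the values: 0–100, growth inhibition (40 = 60% inhibited); 0, no net growth; -100 to 0, cell death (-40 = 40% of starting cells died; -100 = all dead).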 Activity calls are given as the source filed them. How the source made its calls: active means growth percent below 10; inactive means the rest.
# Tested on: HL-60(TB) leukemia
# Experiment: NCI-60 one-dose screen, 48 h (100 = growth as untreated, 0 = no growth, -100 = all killed)
# Settings: 10 µM unless noted
row,Compound,growth
1,C/C(=N/NC(N)=S)c1ccc(Nc2nc(SCC(C)C)nc(-c3ccc(F)cc3)c2C#N)cc1,73.9% (inactive)
2,NC(N)=Nc1ccc(Nc2cccc(Oc3ccc(Cl)c(C(F)(F)F)c3)c2)cn1,-67.4% (active)
3,CCCCOc1ccc(S(=O)(=O)N2CCN(c3nccc(N4CCOCC4)n3)CC2)cc1,32.4% (inactive)
4,CCCn1cnc2c(c1=N)C(c1ccc(F)cc1)c1sc3c(C)cccc3c1O2 (stereo not drawn),-30.2% (active)
5,O=C(CSc1nc2ccccc2c(=O)n1-c1ccc(S(=O)(=O)Nc2ccc(Cl)nn2)cc1)Nc1ccc(S(=O)(=O)Nc2ccc(Cl)nn2)cc1,96.4% (inactive)
6,C(=C(\C1=NCCN1)n1cnc2ccccc21)/c1cccc2ccccc12,71.6% (inactive)
7,CS(=O)(=O)Nc1cc(-c2ccc3ncc(C#N)c(Nc4cccc(Cl)c4F)c3c2)cnc1Cl,0.143% (active)
8,C/C=C/CC(C)C(O)[C@H](NC(=O)[C@@H]1CCCN1C(=O)[C@](C)(CC)NC(=O)CCCCCCCCC)C(=O)N[C@@](C)(CC)C(=O)N[C@@H](CCC(N)=O)C(=O)N[C@H](CCC(N)=O)C(=O)NC(C)(C)C(=O)NC(C)(C)C(=O)N[C@@H](CCC(N)=O)C(=O)N[C@H](CC(C)C)C(=O)N[C@H](CO)CC(C)C (stereo partly drawn),52.5% (inactive) and -38.8% (active)
9,N#Cc1cnc2ccc(-c3cnc4n[nH]nc4c3)cc2c1N1CCc2cc(F)c(Cl)cc21,20.2% (inactive)
10,CC1=C(C)C(=O)C(Nc2cccc(C(F)(F)F)c2)=C(Br)C1=O,54.7% (inactive)
11,Oc1ccccc1/C=N/Nc1nc(N/N=C/c2ccccc2O)nc(N2CCOCC2)n1,3.74% (active)
12,N#Cc1c(-c2cccs2)cc(-c2cnccn2)nc1SCC(=O)Nc1ccc(Br)cc1,107% (inactive)
13,N#Cc1nc(-c2ccccc2)oc1S(=O)(=O)N1CCN(CCc2ccccn2)CC1,5.71% (active)
14,CCN(CC)Cc1c(-c2cccc(OC(F)(F)F)c2)[nH]c2ccc(N3CCCC3)cc2c1=O,72.9% (inactive)
15,COc1ccc(OC)c(NC(=O)CCCCCCNC(=O)C(O)(O)C(F)(F)F)c1,10.6% (inactive)
16,Brc1ccc2[nH]cc(-c3nn4cc(-c5nccs5)nc4s3)c2c1,59.1% (inactive)
17,COc1cc(/C=C/C(=O)c2ccc(NC(=O)COc3cccc4cccnc34)cc2)cc(OC)c1OC,34.7% (inactive)

row,Compound,growth
1,O=C(NNc1nc2cc(F)c(F)cc2n2cccc12)c1cccnn1,-2.31% (active)
2,C#C[C@]1(O)CC[C@H]2[C@@H]3CC=C4c5sc(N6CCN(C)CC6)nc5CC[C@]4(C)[C@H]3CC[C@@]21C,6.2% (active)
3,CC(C)c1nn(-c2ccccc2)c(N2CCCCC2)c1/C=N/NC(N)=S,98.4% (inactive)
4,CN(C)c1ccc(/C=N/Nc2nc(N/N=C/c3ccc(N(C)C)cc3)nc(N3CCCCC3)n2)cc1,-38% (active)
5,C#C[C@]1(O)CC[C@H]2[C@@H]3CC=C4c5sc(Nc6cccc(F)c6)nc5CC[C@]4(C)[C@H]3CC[C@@]21C,-13.1% (active)
6,O=S(=O)(NC1c2ccccc2C[C@H]1O)c1ccc(Cl)cc1Cl (stereo partly drawn),98.1% (inactive)
7,CC[C@]12C=CCN3CC[C@@]4(c5ccc(OC)cc5N(C)[C@H]4[C@@](O)(C(=O)OC)[C@@H]1OC(=O)CCN1CCc4ccccc4C1)[C@@H]32,80.4% (inactive)
8,COc1cc(/C=C2\SC(=O)NC2=O)ccc1OCC(=O)Nc1ccc(C(=O)/C=C/c2cc3ccccc3nc2Cl)cc1,93.7% (inactive)
9,Oc1[nH]c2ccccc2c1Nn1c(N=N/C=c2/ccc3c(c2)C=NN=3)n[nH]c1=S,139% (inactive)
10,CCCSc1nc(Nc2ccc(/C(C)=N\NC(N)=S)cc2)c(C#N)c(-c2ccc(OC)cc2)n1,74% (inactive)
11,CN1CCN(c2ccc(/C=N/Nc3nc4ccccc4c(=O)n3-c3ccccc3)cc2)CC1,113% (inactive)
12,Cc1cc2nc3c4cc(Cl)ccc4n(CC(=S)NCCN(C)C)c3nc2cc1C,-63.4% (active)
13,Cc1ccc(CSc2nc(-c3ccc(Cl)cc3)c(C#N)c(N3CCNCC3)n2)cc1,43.3% (inactive)
14,Cc1cc(=O)n2nc(-c3cn(C)c4ccc(Cl)cc34)sc2n1,92.5% (inactive)
15,Cc1nn(-c2ccccc2)c2nc(CCl)[nH]c(=O)c12,33.1% (inactive)
16,Cc1ccc2c(n1)C(=O)C(Cl)=C(Nc1cc(C(F)(F)F)cc(C(F)(F)F)c1)C2=O,40.7% (inactive)
